Source: PubChem BioAssay (EPA / NIEHS)
Calls of active or inactive are those of the source. The calls were made as follows: active = hit-call score of the fitted dose curve at least 0.9, where 1 is the maximum; inactive = score below 0.9.

Assays:
Conditions in all cases: actives raise or lower the signal
[1] = CEETOX_H295R_11DCORT: CeeTox H295R High-throughput Steroidogenesis Assay for 11-Deoxycortisol (11DCORT) (AID 2283432);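 as to AC50: 11-deoxycortisol secreted into the medium measured by LC-MS/MS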
Summary of the method: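 Steroidogenesis in human H295R cells: 48 h chemical exposure after forskolin priming, 11-deoxycortisol measured by LC-MS/MS.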

[2] = CEETOX_H295R_OHPREG: CeeTox H295R High-throughput Steroidogenesis Assay for OH-Pregnenolone (OHPREG) (AID 2283434)
Summary of the method: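 Secreted 17alpha-hydroxypregnenolone measured by HPLC-MS/MS after liquid-liquid extraction. Human adrenal H295R cells received 48 h forskolin (10 uM) stimulation before 48 h chemical exposure at 0.1% final DMSO; MTT viability in same wells; bidirectional fit against DMSO.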

[3] = CEETOX_H295R_OHPROG: CeeTox H295R High-throughput Steroidogenesis Assay for OH-Progesterone (OHPROG) (AID 2283435);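 as to AC50: 17alpha-hydroxyprogesterone secreted into medium measured by HPLC-MS/MS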
Summary of the method: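 Medium steroid levels read by LC-MS/MS after 48 h chemical treatment (0.1% DMSO) of human adrenal H295R cells that had been forskolin-primed (10 uM, 48 h). Gain or loss fitted against DMSO; MTT cytotoxicity checked per well.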

[4] = CEETOX_H295R_CORTIC: CeeTox H295R High-throughput Steroidogenesis Assay for Corticosterone (CORTIC) (AID 2283437)
Summary of the method: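 Medium corticosterone was quantified by tandem mass spectrometry following 48 hours of chemical exposure (0.1% DMSO) in human H295R cells previously stimulated 48 hours with 10 uM forskolin. Viability checked by MTT; chemicals diluted and retested when viability fell below 70%.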

[5] = CEETOX_H295R_CORTISOL: CeeTox H295R High-throughput Steroidogenesis Assay for Cortisol (AID 2283438)
Summary of the method: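 Cortisol measured by HPLC-MS/MS after MTBE extraction of medium from H295R cells exposed 48 h to chemical (0.1% DMSO), following 48 h prestimulation with 10 uM forskolin. Viability assessed by MTT in the same wells.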

[6] = CEETOX_H295R_DOC: CeeTox H295R High-throughput Steroidogenesis Assay for DOC (AID 2283439)
Summary of the method: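 11-Deoxycorticosterone quantified in medium by MTBE extraction and HPLC-MS/MS after 48 h chemical exposure (0.1% DMSO) of forskolin-primed (10 uM, 48 h) H295R cells. Same-well MTT viability; data fitted bidirectionally against DMSO.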

[7] = CEETOX_H295R_PROG: CeeTox H295R High-throughput Steroidogenesis Assay for Progesterone (PROG) (AID 2283442);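 as to AC50: human H295R adrenal cells primed with 10 µM forskolin before dosing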
Summary of the method: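 Measured analyte is progesterone secreted by H295R cells at 48 h of chemical treatment, following 10 uM forskolin priming. Quantitation used HPLC-MS/MS against a 7-point standard curve; cytotoxicity was checked by MTT absorbance.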

[8] = CEETOX_H295R_ESTRADIOL: CeeTox H295R High-throughput Steroidogenesis Assay for Estradiol (AID 2283440);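 also: estradiol secreted into medium quantified by LC-MS/MS after dansyl derivatisation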
Summary of the method: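 Readout is estradiol in conditioned medium, quantified by reverse-phase HPLC-MS/MS against a 7-point standard curve. Cells: H295R, forskolin-stimulated, then dosed 48 h in 0.1% DMSO; activity fitted in both directions relative to DMSO.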

[9] = CEETOX_H295R_ESTRONE: CeeTox H295R High-throughput Steroidogenesis Assay for Estrone (AID 2283441);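 as to AC50: human adrenal H295R cells prestimulated with forskolin for two days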
Summary of the method: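 Estrone secreted into medium quantified by LC-MS/MS after dansyl chloride derivatization, following 48 h chemical exposure (0.1% DMSO final) of forskolin-prestimulated (10 uM, 48 h) H295R cells; gain or loss fitted against DMSO; MTT viability in same wells.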

[10] = CEETOX_H295R_ANDR: CeeTox H295R High-throughput Steroidogenesis Assay for Androstenedione (ANDR) (AID 2283436)
Summary of the method: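 Medium from 48 h chemical-treated H295R adrenal cells was extracted with MTBE and androstenedione measured by LC-MS/MS. Activity was fit in both directions relative to DMSO. Cytotoxic concentrations were re-tested after dilution until MTT viability reached ≥70%.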

Measured: AC50

S=C([S-])NCCNC(=S)[S-].[Mn+2]
not listed: [8] | [9] | [10]
inactive: all other assays above

C#CCOC(=O)[C@@H](C)Oc1ccc(Oc2ncc(Cl)cc2F)cc1
active: [1] 9.92 µM | [3] 9.84 µM | [6] 6.87 µM | [7] 9.01 µM
not listed: [10]
inactive: all other assays above

c1ccc2[nH]c(-c3cscn3)nc2c1
active: [7] 59 µM
inactive: all other assays above

Oc1ccc(C(c2ccc(O)cc2)C(Cl)(Cl)Cl)cc1
active: [1] 2.85 µM | [2] 0.299 µM | [3] 10 µM | [5] 0.399 µM | [6] 0.207 µM | [7] 0.848 µM
inactive: [4]

S=C(S)NCCNC(=S)S.[Mn+2].[S-]C([S-])=NCCN=C([S-])[S-].[Zn+2]
not listed: [8] | [9] | [10]
inactive: all other assays above

CC(=O)S[C@@H]1CC2=CC(=O)CC[C@]2(C)[C@H]2CC[C@@]3(C)[C@@H](CC[C@@]34CCC(=O)O4)[C@H]12
active: [1] 1.76 µM | [2] 0.805 µM | [10] 1.63 µM | [5] 1.83 µM
inactive: all other assays above

CCCCC(CC)CN1C(=O)C2C3C=CC(C3)C2C1=O (stereo not drawn)
not listed: [10]
inactive: all other assays above

C#C[C@]1(O)CC[C@H]2[C@@H]3CCC4=CC(=O)CC[C@@H]4[C@H]3CC[C@@]21CC
active: [2] 2.42 µM | [5] 2.4 µM
inactive: [1] | [3] | [4] | [6] | [7]

CCN(Cc1c(F)cccc1Cl)c1c([N+](=O)[O-])cc(C(F)(F)F)cc1[N+](=O)[O-]
inactive: [2] | [8] | [7]
active: [3] 15.3 µM | [9] 13.7 µM

CC(C)(C)[C@@H](O)[C@@H](Cc1ccc(Cl)cc1)n1cncn1
active: [5] 5 µM
not listed: [8] | [9] | [10]
inactive: all other assays above

CC1(C)C(C=C(Cl)Cl)C1C(=O)OCc1cccc(Oc2ccccc2)c1 (stereo not drawn)
active: [1] 11.3 µM | [3] 11.1 µM | [7] 11.5 µM
not listed: [8] | [9]
inactive: all other assays above

CCOC(=O)C(C)Oc1ccc(Oc2cnc3cc(Cl)ccc3n2)cc1 (stereo not drawn)
not listed: [8] | [9] | [10]
inactive: all other assays above
